Consider 40 molecules from PubChem BioAssay (Tox21).

Results filed as inconclusive are left out. Where a call stands in place of a potency, no number is given. Active and inactive are the calls of the source. Calls come from the whole dose curve; as a rule, active = well fitted cell-killing curve with a large enough effect in the repeat runs; inconclusive = weak or mixed curves, or effect the other way; inactive = no such curve, though single readings can be large or run the other way.
Potency is the fitted concentration of half-maximal effect.

This assay in a line: qHTS assay to identify small molecule antagonists of the thyroid receptor (TR) signaling pathway - cell viability counter screen (AID 743064). Note: nearly all actives have a fitted effect of over 50% in size. As to conditions: GH3.TRE-Luc viability, CellTiter-Fluor, 24 h; series mostly up to 70.3 µM. An excerpt: National Center for Advancing Translational Sciences [NCATS]
NIH Chemical Genomics Center [NCGC]
U.S. Environmental Protection Agency [EPA]
National Institutes of Environmental Health Sciences [NIEHS]
National Toxicology Program [NTP]
U.S. Food and Drug Administration [FDA]
Thyroid receptor (TR), a nuclear hormone receptor, plays an important role in development, proliferation, differentiation, metabolism, brain function, and cardiovascular system. […] To profile the Tox21 10K compound library in TR signaling, a cell-based GH3-TRE-Luc assay (GH3.TRE-Luc cell line, developed by the laboratory of Dr. Albertinka J. Murk, Wageningen University) was used to measure the inhibition of TR. GH3 (rat pituitary tumor) cells stably expressing a TR activity sensor consisting of two TR response elements and a luciferase reporter gene. The cytotoxicity of the Tox21 compound library against the GH3.TRE-Luc cell line was tested in parallel by measuring the cell viability using CellTiter-Fluor assay (Promega, Madison, WI) in the same wells.
Tox21 Assay Protocol Summary:
GH3.TRE-Luc cells were dispensed at 1500 cells/4 uL/well into 1536-well white solid bottom plates using a Multidrop Combi dispenser (Thermo Fisher Scientific Inc., Waltham, MA). After the assay plates were incubated at 37 C for 4 hours, 23 nL of library compound or DMSO controls was transferred to the assay plates by a pintool station (Kalypsys, San Diego, CA), followed by addition of 1 ul of T3 (1 nM, final concentration in the wells) to stimulate TR transactivation. The assay plates were incubated at 37 C for 23.5 h, and then 1 uL of CellTiter-Fluor reagent (Promega, Madision, WI) of measuring cytotoxicity was added to each well using a Bioraptr Flying Reagent Dispenser (FRD) workstation (Beckman Coulter, Indianapolis, IN, USA). The plates were incubated at 37C and 5% CO2 for additional 30 min, and fluorescence intensity was measured by a ViewLux plate reader (PerkinElmer, Shelton, CT).
As to `O=C1CCC(N2C(=O)c3ccccc3C2=O)C(=O)N1` (stereo not given), the Potency result was “inactive”.
On the same count and under the same terms, for `CCC(O)OC(O)CC` (stereo not given) the value was “inactive”; for `CC(=O)OCC(=O)[C@@]12N=C(C)O[C@@H]1C[C@H]1[C@@H]3CCC4=CC(=O)C=C[C@]4(C)[C@H]3[C@@H](O)C[C@@]12C`, “inactive”; for `CN(C)CCOCCN(C)C`, “inactive”.
For the molecule `Cc1cc(C)c(C)cc1C`, the Potency entry was “inactive”.
The same measure, in the same setting: the entry for `C=C(C)C(=O)Nc1ccc(Cl)c(Cl)c1` is “inactive”; for `O=C(O)c1ccc2c(c1)C(=O)OC2=O` it is “inactive”; for `c1ccc2c(c1)ccc1ccccc12` it is “inactive”.
The same measure, in the same setting: for `CC1CCC2CC1C2(C)C` (stereo not given) the value was “inactive”.
Consider `CC(=O)Nc1cccc(O)c1`, for which the Potency entry is “inactive”.
As for `CC1=C(C)S(=O)(=O)CCS1(=O)=O`, the Potency entry was “inactive”.
On the same count and under the same terms, the entry for `CC1=CC(=O)NS(=O)(=O)O1` is “inactive”; for `CCOC(=O)NNc1nncc2ccccc12` it is “inactive”.
`CCN(CC)CCCC(C)Nc1ccnc2cc(Cl)ccc12` (stereo not given): the activity change, negative = cytotoxic was -23.7% [at 8.44 µM] (inactive).
Turning to `Nc1ccccc1[N+](=O)[O-]`, the Potency entry is “inactive”.
In the case of `O=S1(=O)CC=CC1`, the Potency entry is “inactive”.
On the same count and under the same terms, the entry for `O=C(O)CCCCCCCCCCC(=O)O` is “inactive”.
Take `CCCSc1ccc2nc(NC(=O)OC)[nH]c2c1`: the Potency was 452 nM (active).
Same read-out and setting: for `COc1ccc(Nc2ccccc2)c(C)c1` the value was “inactive”; for `Oc1cccc2ccccc12`, “inactive”.
`c1ccc2scnc2c1`: the Potency result is “inactive”.
In the case of `Cc1occc(=O)c1O`, the Potency entry was “inactive”.
The same measure, in the same setting: for `COc1ccc2cc([C@H](C)C(=O)O)ccc2c1` the value was “inactive”; for `COc1ccc(NC(C)=O)cc1N`, “inactive”; for `C[C@H]1C[C@@H]2[C@H]([C@@H](O)C[C@@]3(C)[C@H]2CC[C@]3(O)C(=O)CO)[C@@]2(C)C=CC(=O)C=C12`, “inactive”.
On the same count and under the same terms, the entry for `Cc1cnc(C(=O)NCCc2ccc(S(=O)(=O)NC(=O)NC3CCCCC3)cc2)cn1` is “inactive”; for `CC(=O)Nc1ccccc1` it is “inactive”.
On the same count and under the same terms, for `CCCCCOC(C)=O` the value was “inactive”; for `CCC(O)OCCCOC` (stereo not given), “inactive”; for `O=S(=O)(O)c1ccc2ccccc2c1`, “inactive”.
As to `O=C(O)CC(C(=O)O)C(CC(=O)O)C(=O)O` (stereo not given), the Potency result is “inactive”.
Regarding `O=c1[nH]c(=O)n([C@H]2C[C@H](O)[C@@H](CO)O2)cc1Br`, the Potency result is “inactive”.
The same measure, in the same setting: for `CC(O)COCC(C)O` (stereo not given) the value was “inactive”; for `CC1=CCC2CC1C2(C)C` (stereo not given), “inactive”.
Still for that read-out and setting: the entry for `O=c1[nH]nnc2ccccc12` is “inactive”; for `CCCCCCCC(=O)OC` it is “inactive”; for `C[Si](O[Si](C)(C)C)O[Si](C)(C)C` it is “inactive”.
Take `Cc1ccc2oc(=O)ccc2c1`: the Potency entry is “inactive”.
Still for that read-out and setting: for `C=C(C)C(=O)OCCOCCOCCOC(=O)C(=C)C` the value was “inactive”; for `O=C(CC(C(=O)OC1CCCCC1)S(=O)(=O)O)OC1CCCCC1` (stereo not given), “inactive”.
